Compounds with a hit are over-represented: about 2.4% of the library has one in this group of screens.
POLI inh: qHTS for Inhibitors of Polymerase Iota; AID 588590, 2011; Pol iota fluorescent replication assay, 10 min; Potency, µM (highest dose often 115 µM), inactives show at the top dose activity, negative = inhibition, most hits filed as inhibitors; DNA polymerase iota (Homo sapiens), Q9UNA4; actives 1% (n = 390,000); also: potency is read from the fitted curve at half-maximal effect
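Pol iota at 10 nM preincubated 15 min with compounds at room temperature; reaction started with fluorescent substrate, 50 nM final. Fluorescence read kinetically at 0 and 10 min; buffer-only wells as negative control.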
Pol beta inh: qHTS Assay for Inhibitors of DNA Polymerase Beta. P06746. actives 1.3% (n = 340,000). Pol beta primer extension/strand displacement, fluorescence kinetic. Potency, µM (doses to about 114 µM), for inactives: top-dose activity change, negative = inhibition, most hits filed as inhibitors; also: potency is read from the fitted curve at half-maximal effect; % is scaled to controls: 0 for no effect and ±100 for the full control effect
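Homogeneous kinetic assay of primer extension and strand displacement by 10 nM Pol beta, preincubated 15 min at room temperature with compound before 50 nM substrate (final) was added. Read at 0 and 10 min; four-parameter Hill fit.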
FEN1 inh: qHTS Assay for the Inhibitors of Human Flap endonuclease 1 (FEN1); Potency, µM (titrated, usually from 114 µM), inactives show at the highest dose activity change, negative = inhibition, usual class: inhibitors; P39748; Recombinant FEN1 flap cleavage, fluorescence, 15 min; actives 0.35% (n = 390,000); also: potency is read from the fitted curve at half-maximal effect; % is scaled to controls: 0 for no effect and ±100 for the full control effect; nearly all actives have a fitted effect of over 65% in size
Target sequence (P39748 whole entry, looked up): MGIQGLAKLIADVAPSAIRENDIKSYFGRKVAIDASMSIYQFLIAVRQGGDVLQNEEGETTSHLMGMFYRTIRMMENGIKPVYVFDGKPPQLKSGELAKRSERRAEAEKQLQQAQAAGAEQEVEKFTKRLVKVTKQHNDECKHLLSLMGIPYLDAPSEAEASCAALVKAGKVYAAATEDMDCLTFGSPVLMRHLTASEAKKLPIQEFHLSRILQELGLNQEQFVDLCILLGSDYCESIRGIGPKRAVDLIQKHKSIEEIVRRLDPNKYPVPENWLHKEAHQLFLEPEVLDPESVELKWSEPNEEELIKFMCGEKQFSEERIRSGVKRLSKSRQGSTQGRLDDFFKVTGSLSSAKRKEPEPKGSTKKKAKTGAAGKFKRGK
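FEN1 at 10 nM, compound pretreatment for 15 min (room temperature), 50 nM final substrate to initiate; endpoint reads at 0 and 15 min; DMSO-only plates used as vehicle background.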
Pol kappa inh-1: qHTS for Inhibitors of Polymerase Kappa | DNA polymerase kappa (Homo sapiens), Q9UBT6 | purified Pol kappa, fluorescent DNA synthesis assay, 10 min | actives 0.53% (n = 400,000) | Potency, µM (titrated, usually from 107 µM), inactives show at the top dose activity, negative = inhibition, usual class: inhibitors; also: potency is read from the fitted curve at half-maximal effect; % is scaled to controls: 0 for no effect and ±100 for the full control effect
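Pol kappa 10 nM + cpd, 15 min RT; start w/ substrate 50 nM final; fluorescence kinetic read, 0 and 10 min. Neg ctrl: buffer, no enzyme.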
WRN helicase inh: qHTS for Inhibitors of WRN Helicase | actives 0.46% (n = 360,000) | Potency, µM (doses to about 114 µM), without a hit: at the highest dose activity change, negative = inhibition, most hits filed as inhibitors | WRN helicase unwinding, fluorescent forked duplex, kinetic | Bifunctional 3'-5' exonuclease/ATP-dependent helicase WRN (Homo sapiens), Q14191; also: potency is read from the fitted curve at half-maximal effect; % is scaled to controls: 0 for no effect and ±100 for the full control effect; nearly all actives have a fitted effect of over 55% in size
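Fluorescence dequenching readout, ex 525 nm/em 598 nm, kinetic mode: forked duplex DNA (100 nM final) with adjacent fluorophore and quencher unwound by WRN (20 nM final) with 2 mM ATP. Compound preincubation 15 min, room temperature.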
Pol eta inh-1: qHTS for Inhibitors of Polymerase Eta; DNA polymerase eta (Homo sapiens), Q9Y253; recombinant Pol eta, fluorescent DNA replication assay; Potency, µM (titrated, usually from 114 µM), without a hit: at the top dose activity change, negative = inhibition, hits mostly inhibitors; actives 1.2% (n = 390,000); also: potency is read from the fitted curve at half-maximal effect; % is scaled to controls: 0 for no effect and ±100 for the full control effect
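Fluorescent replication assay: 50 nM final substrate added after a 15 min room-temperature compound preincubation with 10 nM enzyme. Signal taken at 0 min and again at 10 min.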
BAZ2B confirm: qHTS Assay for Inhibitors of BAZ2B: Hit Validation; shares compounds with Pol kappa inh-1; AlphaScreen BAZ2B / biotin-H3K14Ac peptide displacement; Potency, µM, usual class: inhibitors; actives 100% (n = 25); calls by dose curve
BAZ2B bead ctr: qHTS Assay for Inhibitors of BAZ2B: Hit Validation in AlphaScreen Counterscreen | AID 588859, 2011 | 25 tested, under 10 active | shares compounds with Pol kappa inh-1 | Potency, µM (titrated, usually from 57.1 µM), for the others: at the top dose activity change, negative = inhibition, actives largely listed as inhibitors | AlphaScreen biotin-His6 peptide bead counterscreen, signal decrease;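 active = clear concentration-dependent signal drop in the bead assay lacking the target, so a primary-screen artifact; inconclusive = weak, partial or single-dose response; inactive = no response, so a real primary hit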
PGK validate: qHTS for inhibitors of Phosphogylcerate Kinase: Hit Validation Screen; shares compounds with Pol kappa inh-1; actives 79% (n = 500); TbPGK coupled GAPDH assay, Kinase-Glo luminescence; AID 686980, 2013; Potency, µM (highest dose often 57.5 µM), for the others: top-dose activity change, negative = inhibition, hits mostly inhibitors; also: potency is read from the fitted curve at half-maximal effect; % is scaled to controls: 0 for no effect and ±100 for the full control effect; nearly all actives have a fitted effect of over 65% in size
Target sequence (P07378 whole entry, looked up): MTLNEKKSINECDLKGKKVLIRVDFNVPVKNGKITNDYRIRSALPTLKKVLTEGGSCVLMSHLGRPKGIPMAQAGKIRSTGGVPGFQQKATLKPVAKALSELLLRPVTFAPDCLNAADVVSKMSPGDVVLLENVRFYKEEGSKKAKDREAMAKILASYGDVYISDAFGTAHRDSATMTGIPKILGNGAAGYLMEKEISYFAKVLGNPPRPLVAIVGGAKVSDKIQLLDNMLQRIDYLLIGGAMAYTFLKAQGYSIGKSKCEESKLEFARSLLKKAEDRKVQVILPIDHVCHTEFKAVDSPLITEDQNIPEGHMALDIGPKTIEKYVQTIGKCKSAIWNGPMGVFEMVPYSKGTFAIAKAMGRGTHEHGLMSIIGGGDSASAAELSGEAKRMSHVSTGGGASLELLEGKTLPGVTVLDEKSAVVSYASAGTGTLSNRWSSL
Pol iota confirm: qHTS for Inhibitors of Polymerase Iota: Confirmatory Assay for Cherry-picked Compounds; shares compounds with Pol kappa inh-1; Pol iota primer extension, TAMRA/BHQ fluorescence; Potency, µM, most hits filed as inhibitors; actives 77% (n = 1,500); AID 720496, 2013; also: potency is read from the fitted curve at half-maximal effect
Pol kappa inh-2: qHTS for Inhibitors of Polymerase Kappa: Confirmatory Assay for Cherry-picked Compounds | shares compounds with Pol eta inh-1 | purified Pol-kappa, fluorescent strand-displacement substrate | Potency, µM, most hits filed as inhibitors | actives 76% (n = 920) | AID 720501, 2013; also: potency is read from the fitted curve at half-maximal effect
Pol eta inh-2: qHTS for Inhibitors of Polymerase Eta: Confirmatory Assay for Cherry-picked Compounds; actives 64% (n = 2,600); shares compounds with Pol eta inh-1; Potency, µM, usual class: inhibitors; Pol eta primer extension, TAMRA/BHQ fluorescence, 10 min; AID 720502, 2013; also: potency is read from the fitted curve at half-maximal effect
* = called active by the depositor; ? = inconclusive; . = no result shown; [ ] = another dose, or the depositor's remark. Unless noted, calls follow the shape of the dose curve; as a rule, active = well fitted curve in the direction sought with a large enough effect; inconclusive = small, poorly fitted or top-dose-only effect, or another doubt; inactive = no such curve, though single readings can be large; an effect the other way counts as inactive or inconclusive.

SMILES	POLI inh	Pol beta inh	FEN1 inh	Pol kappa inh-1	WRN helicase inh	Pol eta inh-1	Pol iota confirm	others
COC12C(COC(N)=O)C3=C(C(=O)C(C)=C(N)C3=O)N1CC1C2N1C (centres undefined)	?	-19.3%	11.4%	-34.9%	-13.1%	50.1µM*	37.7*
COc1ccc(NC(=O)CSc2oc(-c3cccs3)nc2S(=O)(=O)c2ccccc2)c(OC)c1	?	3.9%	-4.6%	-22.4%	.	-12.7%	.
CCn1nc(/C=C/c2ccccc2)nc2c(=O)n(C)c(=O)nc1-2	-91.7%	-11.1%	-13.5%	0.7%	-0.9%[11.6 µM]	0.794µM*	0.752*	PGK validate=0.517µM*;Pol eta inh-2=0.757*
Cc1cc(/C=C2\C(=O)NC(=O)N(c3ccc(F)cc3)C2=O)c(C)n1-c1cccc(C(=O)O)c1	22.4µM*	28.2µM*	-5.7%	?	-11.2%[11.6 µM]	22.4µM*	.	Pol kappa inh-2=37.7*;Pol eta inh-2=?
CCCNC(=O)c1ccc2c(=O)n3c(-c4ccc(C)cc4)csc3nc2c1	?	-5.2%	?	-13.9%	4.6%	4.0%	.	BAZ2B confirm=4.47*;BAZ2B bead ctr=12.6µM*
C[C@]12CC[C@H]3C(=CCc4cc(O)ccc43)[C@@H]1CCC2=O	-4.6%	?	-1.5%	-25.2%	-3.2%	-6.8%	.
O=C(O)Cc1ccc(-n2cccc2)cc1	12.6µM*	4.47µM*	?	44.7µM*	39.8µM*	3.55µM*	11.9*	BAZ2B confirm=25.1*;BAZ2B bead ctr=?;Pol eta inh-2=7.57*
O=C1NC(=O)N(c2ccc(F)cc2)C(=O)/C1=C/c1ccc(N2CCOCC2)cc1	56.3%	0.8%	1.3%	1.4%	-32.9%	-16.4%	.
COc1cccc(N2C(=O)NC(=O)/C(=C/c3ccc4c5c(cccc35)CC4)C2=O)c1	.	5.2%	.	.	.	.	.
CCCC[C@@H](C)[C@@H](OC(=O)C[C@@H](CC(=O)O)C(=O)O)[C@H](C[C@@H](C)C[C@H](O)CCCC[C@@H](O)C[C@H](O)[C@H](C)N)OC(=O)C[C@H](CC(=O)O)C(=O)O	.	.	.	5.1%[19.4 µM]	.	.	.
Cc1cccc(N2C(=O)NC(=O)/C(=C\c3cc(C)n(-c4sc5c(c4C#N)CCCC5)c3C)C2=O)c1C	20µM*	?	-31.2%	-21.2%	?	20µM*	.	Pol eta inh-2=30.1*
CN(C)c1ccc(/C=C2/C(=O)NC(=O)N(Cc3ccco3)C2=O)cc1	15.8µM*	?	-29.2%	35.5µM*	50.1µM*	6.31µM*	67*	Pol kappa inh-2=29.9*;Pol eta inh-2=37.9*
CN1CCN(c2ncc3ncc(=O)n(C)c3n2)CC1	.	.	.	-3.1%[60.1 µM]	.	.	.
CNc1ccc2oc(C[C@H]3O[C@]4(CC[C@H]3C)O[C@H]([C@H](C)C(=O)c3ccc[nH]3)[C@H](C)C[C@H]4C)nc2c1C(=O)O	.	.	.	-14.2%[19.4 µM]	.	.	.
NS(=O)(=O)c1ccc(-c2ccc(C=C3C(=O)NC(=O)NC3=O)o2)cc1	?	18.2%	?	-17.7%	-24.3%[11.6 µM]	18.2%	.
O=c1oc2ccccc2c(O)c1[C@H]1c2ccc(O)cc2Oc2c1c(=O)oc1ccccc21	-11.9%	6.9%	-2.7%	-19.1%	-12.3%[11.6 µM]	?	.	Pol eta inh-2=?
CCOP(=S)(OCC)OCCSCC	.	.	.	15.8%[60.1 µM]	.	.	.
N#CC1=C(N)Oc2c(c(=O)oc3ccccc23)C1c1ccc([N+](=O)[O-])o1 (centres undefined)	?	?	50.1µM*	50.1µM*	?	20µM*	.	Pol kappa inh-2=37.7*;Pol eta inh-2=84.9*
COc1cc2c(cc1O)C[C@H]1NCCc3cc4c(c-2c31)OCO4	14.1µM*	39.8µM*	10µM*	?	?	?	.
CCCCCCCCCCCCCC(=O)O[C@@H]1[C@@H](C)[C@@]2(O)[C@@H](C=C(CO)C[C@@]3(O)C(=O)C(C)=C[C@@H]23)C2C(C)(C)[C@@]21OC(C)=O (some centres undefined)	?	-27.8%[57.1 µM]	.	?	.	?	.
O=C1NC(=O)C(=Cc2ccc(SC3CCCCC3)o2)C(=O)N1	10µM*	20µM*	?	-90.5%	?	20µM*	.	Pol eta inh-2=47.8*
CC(C)c1ccc2oc(-c3ccc(NC(=O)c4cc5ccccc5o4)cc3)nc2c1	32.4%	-8.7%	-7.0%	1.2%	.	-10.1%	.
Cc1c(F)c(F)c(COC(=O)C2C(/C=C(\Cl)C(F)(F)F)C2(C)C)c(F)c1F (centres undefined)	.	.	.	11.2%[60.1 µM]	.	.	.
Cc1cc(C)cc(N2C(=O)NC(=O)/C(=C\C=C\c3ccco3)C2=O)c1	22.4µM*	28.2µM*	-13.4%	39.8µM*	50.1µM*	17.8µM*	.	Pol kappa inh-2=18.9*;Pol eta inh-2=30.1*
CC(=O)OCC1=C(C(=O)O)N2C(=O)[C@@H](NC(=O)CCC[C@@H](N)C(=O)O)[C@H]2SC1	.	.	-4.0%[57.1 µM]	5.8%[60.1 µM]	.	.	.
O=C(O)c1cccc2c1NC(C(=O)O)C1CC(Sc3ccccc3[N+](=O)[O-])C(Cl)C21 (centres undefined)	3.98µM*	2.82µM*	44.7µM*	8.91µM*	31.6µM*	3.16µM*	.	PGK validate=13µM*
COc1ccc(-n2c(O)c(/C=C/C=Nc3ccccc3)c(=O)[nH]c2=O)cc1	?	20.6%	-28.5%	-10.7%	?	20µM*	59.7*	Pol kappa inh-2=37.7*;Pol eta inh-2=75.7*

Screens as filed in PubChem.
